# Laboratory results published in paper PMC5540273 (PLoS ONE, 2017).
# Values joined by “and” are separate entries in the source; they are usually repeats but may differ in a detail not shown here. Identical values can stand only once. Like-named read-outs stand apart in the source and are kept apart here.
# Experiments:
# ACVR2A = conditions: concentration: 1 μM, replicates: in singlicate; n = 1
# ACVR2B = conditions: concentration: 1 μM, replicates: in singlicate, n = 1
# ACVRL1 = conditions: concentration: 1 μM, replicates: in singlicate; n = 1
# ADCK3 = test system: T1, ADCK3; conditions: concentration: 1 μM, replicates: in singlicate, n = 1
# T1 construct: gene CABC1
# ADCK4 = conditions: concentration: 1 μM, replicates: in singlicate, n = 1
# AKT1 = conditions: concentration: 1 μM, replicates: in singlicate, n = 1
# AKT2 = conditions: concentration: 1 μM, replicates: in singlicate, n = 1
# AKT3 = conditions: concentration: 1 μM, replicates: in singlicate, n = 1
# ALK = conditions: concentration: 1 μM, replicates: in singlicate, n = 1
# AMPK-alpha1 = test system: T2, AMPK-alpha1; conditions: concentration: 1 μM, replicates: in singlicate, n = 1
# T2 construct: gene PRKAA1
# AMPK-alpha2 = test system: T3, AMPK-alpha2; conditions: concentration: 1 μM, replicates: in singlicate, n = 1
# T3 construct: gene PRKAA2
# ANKK1 = conditions: concentration: 1 μM, replicates: in singlicate; n = 1
# ARK5 = test system: T4, ARK5; conditions: concentration: 1 μM, replicates: in singlicate, n = 1
# T4 construct: gene NUAK1
# ASK1 = test system: T5, ASK1; conditions: concentration: 1 μM, replicates: in singlicate, n = 1
# T5 construct: gene MAP3K5
# ASK2 = test system: T6, ASK2; conditions: concentration: 1 μM, replicates: in singlicate, n = 1
# T6 construct: gene MAP3K6
# AURKA = conditions: concentration: 1 μM, replicates: in singlicate, n = 1
# AURKB = conditions: concentration: 1 μM, replicates: in singlicate, n = 1
# AURKC = conditions: concentration: 1 μM, replicates: in singlicate, n = 1
# AXL = conditions: concentration: 1 μM, replicates: in singlicate, n = 1
# BIKE = test system: T7, BIKE; conditions: concentration: 1 μM, replicates: in singlicate, n = 1
# T7 construct: gene BMP2K
# 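Also: KINOMEscan kinase panel screen.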
structure (smiles),measurement,setting,value
O=C1NC(=O)C(N2CCc3ccccc32)=C1c1cccc(Cl)c1 [SB-408010],%Inh,ACVR2A,0%
same,%Inh,ACVR2B,7%
same,%Inh,ACVRL1,13%
same,%Inh,ADCK3,17%
same,%Inh,ADCK4,0%
same,%Inh,AKT1,5%
same,%Inh,AKT2,0%
same,%Inh,AKT3,5%
same,%Inh,ALK,0%
same,%Inh,AMPK-alpha1,0%
same,%Inh,AMPK-alpha2,22%
same,%Inh,ANKK1,1%
same,%Inh,ARK5,10%
same,%Inh,ASK1,0%
same,%Inh,ASK2,0%
same,%Inh,AURKA,25%
same,%Inh,AURKB,7%
same,%Inh,AURKC,37%
same,%Inh,AXL,0%
same,%Inh,BIKE,37%
N#Cc1c(N2CCOCC2)sc(-c2ccn[nH]2)c1-c1ccc(Cl)cc1,%Inh,ACVR2A,0%
same,%Inh,ACVR2B,0%
same,%Inh,ACVRL1,0%
same,%Inh,ADCK3,12%
same,%Inh,ADCK4,0%
same,%Inh,AKT1,0%
same,%Inh,AKT2,0%
same,%Inh,AKT3,0%
same,%Inh,ALK,0%
same,%Inh,AMPK-alpha1,9%
same,%Inh,AMPK-alpha2,0%
same,%Inh,ANKK1,0%
same,%Inh,ARK5,0%
same,%Inh,ASK1,0%
same,%Inh,ASK2,0%
same,%Inh,AURKA,44%
same,%Inh,AURKB,4%
same,%Inh,AURKC,0%
same,%Inh,AXL,0%
same,%Inh,BIKE,0%
Cl.Oc1cccc(Nc2ccnc3cc(-c4ccncc4)ccc23)c1 [GW494601],%Inh,ACVR2A,97.2%
same,%Inh,ACVR2B,95%
same,%Inh,ACVRL1,81%
same,%Inh,ADCK3,1%
same,%Inh,ADCK4,68%
same,%Inh,AKT1,0%
same,%Inh,AKT2,0%
same,%Inh,AKT3,0%
same,%Inh,ALK,47%
same,%Inh,AMPK-alpha1,0%
same,%Inh,AMPK-alpha2,0%
same,%Inh,ANKK1,43%
same,%Inh,ARK5,9%
same,%Inh,ASK1,0%
same,%Inh,ASK2,0%
same,%Inh,AURKA,23%
same,%Inh,AURKB,43%
same,%Inh,AURKC,32%
same,%Inh,AXL,21%
same,%Inh,BIKE,7%
NCCNS(=O)(=O)c1ccc(-c2ccnc3[nH]ccc23)cc1 [GSK977617],%Inh,ACVR2A,0%
same,%Inh,ACVR2B; 1 µM,2% and 0%
same,%Inh,ACVRL1,0%
same,%Inh,ADCK3; 1 µM,0% and 6%
same,%Inh,ADCK4; 1 µM,32% and 21%
same,%Inh,AKT1; 1 µM,77% and 66%
same,%Inh,AKT2; 1 µM,15% and 10%
same,%Inh,AKT3; 1 µM,88% and 83%
same,%Inh,ALK; 1 µM,60% and 36%
same,%Inh,AMPK-alpha1; 1 µM,50% and 38%
same,%Inh,AMPK-alpha2; 1 µM,60% and 31%
same,%Inh,ANKK1,0%
same,%Inh,ARK5; 1 µM,45% and 17%
same,%Inh,ASK1; 1 µM,30% and 5%
same,%Inh,ASK2; 1 µM,21% and 18%
same,%Inh,AURKA; 1 µM,51% and 39%
same,%Inh,AURKB; 1 µM,71% and 67%
same,%Inh,AURKC; 1 µM,92.4% and 84%
same,%Inh,AXL; 1 µM,93% and 87%
same,%Inh,BIKE; 1 µM,97.4% and 93.3%
c1ccc(-c2cc(-c3c[nH]nc3-c3ccccn3)ccn2)cc1 [GW576604],%Inh,ACVR2A,0%
same,%Inh,ACVR2B,42%
same,%Inh,ACVRL1,0%
same,%Inh,ADCK3,1%
same,%Inh,ADCK4,12%
same,%Inh,AKT1,0%
same,%Inh,AKT2,0%
same,%Inh,AKT3,0%
same,%Inh,ALK,14%
same,%Inh,AMPK-alpha1,0%
same,%Inh,AMPK-alpha2,0%
same,%Inh,ANKK1,0%
same,%Inh,ARK5,0%
same,%Inh,ASK1,4%
same,%Inh,ASK2,0%
same,%Inh,AURKA,14%
same,%Inh,AURKB,0%
same,%Inh,AURKC,3%
same,%Inh,AXL,0%
same,%Inh,BIKE,23%
COCCNC(=O)c1ccc(-c2cc(C(=O)NC3CC3)cc(F)c2C)cc1 [GW868318],%Inh,ACVR2A,12%
same,%Inh,ACVR2B,0%
same,%Inh,ACVRL1,9%
same,%Inh,ADCK3,14%
same,%Inh,ADCK4,0%
same,%Inh,AKT1,0%
same,%Inh,AKT2,15%
same,%Inh,AKT3,26%
same,%Inh,ALK,51%
same,%Inh,AMPK-alpha1,20%
same,%Inh,AMPK-alpha2,0%
same,%Inh,ANKK1,11%
same,%Inh,ARK5,0%
same,%Inh,ASK1,5%
same,%Inh,ASK2,26%
same,%Inh,AURKA,27%
same,%Inh,AURKB,33%
same,%Inh,AURKC,0%
same,%Inh,AXL,0%
same,%Inh,BIKE,7%
O=c1cc(N2CCOCC2)nc2n(Cc3cccc(C(F)(F)F)c3)ccn12 [GSK2297543],%Inh,ACVR2A,0%
same,%Inh,ACVR2B,0%
same,%Inh,ACVRL1,0%
same,%Inh,ADCK3,21%
same,%Inh,ADCK4,16%
same,%Inh,AKT1,0%
same,%Inh,AKT2,0%
same,%Inh,AKT3,15%
same,%Inh,ALK,0%
same,%Inh,AMPK-alpha1,4%
same,%Inh,AMPK-alpha2,0%
same,%Inh,ANKK1,5%
same,%Inh,ARK5,0%
same,%Inh,ASK1,0%
same,%Inh,ASK2,0%
same,%Inh,AURKA,13%
same,%Inh,AURKB,0%
same,%Inh,AURKC,4%
same,%Inh,AXL,18%
same,%Inh,BIKE,18%
CC(C)(C)n1cnc2c(N)ncnc21 [SKF-97359],%Inh,ACVR2A,0%
same,%Inh,ACVR2B,0%
same,%Inh,ACVRL1,0%
same,%Inh,ADCK3,0%
same,%Inh,ADCK4,31%
same,%Inh,AKT1,0%
same,%Inh,AKT2,0%
same,%Inh,AKT3,0%
same,%Inh,ALK,29%
same,%Inh,AMPK-alpha1,0%
same,%Inh,AMPK-alpha2,0%
same,%Inh,ANKK1,0%
same,%Inh,ARK5,19%
same,%Inh,ASK1,0%
same,%Inh,ASK2,0%
same,%Inh,AURKA,0%
same,%Inh,AURKB,15%
same,%Inh,AURKC,0%
same,%Inh,AXL,45%
same,%Inh,BIKE,0%
Cc1cn2c(=O)cc(N3CCOCC3)nc2n1Cc1cccc(Cl)c1Cl [GSK2334006],%Inh,ACVR2A,8%
same,%Inh,ACVR2B,23%
same,%Inh,ACVRL1,0%
same,%Inh,ADCK3,7%
same,%Inh,ADCK4,17%
same,%Inh,AKT1,0%
same,%Inh,AKT2,26%
same,%Inh,AKT3,26%
same,%Inh,ALK,6%
same,%Inh,AMPK-alpha1,29%
same,%Inh,AMPK-alpha2,0%
same,%Inh,ANKK1,0%
same,%Inh,ARK5,14%
same,%Inh,ASK1,1%
same,%Inh,ASK2,3%
same,%Inh,AURKA,0%
same,%Inh,AURKB,26%
same,%Inh,AURKC,44%
same,%Inh,AXL,0%
same,%Inh,BIKE,27%
CCc1ccnc(/C=C/c2n[nH]c3cc(Sc4ccccc4C(=O)NC)ccc23)c1,%Inh,ACVR2A,0%
same,%Inh,ACVR2B,0%
same,%Inh,ACVRL1,0%
same,%Inh,ADCK3,0%
same,%Inh,ADCK4,0%
same,%Inh,AKT1,0%
same,%Inh,AKT2,0%
same,%Inh,AKT3,8%
same,%Inh,ALK,11%
same,%Inh,AMPK-alpha1,0%
same,%Inh,AMPK-alpha2,0%
same,%Inh,ANKK1,0%
same,%Inh,ARK5,11%
same,%Inh,ASK1,0%
same,%Inh,ASK2,0%
same,%Inh,AURKA,77%
same,%Inh,AURKB,94.5%
same,%Inh,AURKC,97.3%
same,%Inh,AXL,45%
same,%Inh,BIKE,34%
CCc1nc(-c2cccc(C)c2)c(-c2ccnc(NCc3ccccc3)c2)s1,%Inh,ACVR2A,11%
same,%Inh,ACVR2B,0%
same,%Inh,ACVRL1,0%
same,%Inh,ADCK3,15%
same,%Inh,ADCK4,0%
same,%Inh,AKT1,4%
same,%Inh,AKT2,22%
same,%Inh,AKT3,0%
same,%Inh,ALK,0%
same,%Inh,AMPK-alpha1,3%
same,%Inh,AMPK-alpha2,5%
same,%Inh,ANKK1,0%
same,%Inh,ARK5,15%
same,%Inh,ASK1,0%
same,%Inh,ASK2,0%
same,%Inh,AURKA,0%
same,%Inh,AURKB,14%
same,%Inh,AURKC,0%
same,%Inh,AXL,0%
same,%Inh,BIKE,0%
C[C@@H](Oc1cc(-n2cnc3ccc(NC(=O)NC(C)(C)C)cc32)sc1C(N)=O)c1ccccc1Cl [GSK346294],%Inh,ACVR2A,0%
same,%Inh,ACVR2B,17%
same,%Inh,ACVRL1,1%
same,%Inh,ADCK3,37%
same,%Inh,ADCK4,31%
same,%Inh,AKT1,0%
same,%Inh,AKT2,3%
same,%Inh,AKT3,0%
same,%Inh,ALK,0%
same,%Inh,AMPK-alpha1,6%
same,%Inh,AMPK-alpha2,12%
same,%Inh,ANKK1,8%
same,%Inh,ARK5,11%
same,%Inh,ASK1,3%
same,%Inh,ASK2,0%
same,%Inh,AURKA,8%
same,%Inh,AURKB,22%
same,%Inh,AURKC,34%
same,%Inh,AXL,0%
same,%Inh,BIKE,32%
Cl.Nc1ncnc2occ(-c3ccc(NC(=O)Nc4cc(C(F)(F)F)ccc4F)cc3)c12 [SB-707548],%Inh,ACVR2A,81%
same,%Inh,ACVR2B,2%
same,%Inh,ACVRL1,0%
same,%Inh,ADCK3,10%
same,%Inh,ADCK4,28%
same,%Inh,AKT1,0%
same,%Inh,AKT2,0%
same,%Inh,AKT3,0%
same,%Inh,ALK,75%
same,%Inh,AMPK-alpha1,5%
same,%Inh,AMPK-alpha2,22%
same,%Inh,ANKK1,77%
same,%Inh,ARK5,21%
same,%Inh,ASK1,32%
same,%Inh,ASK2,0%
same,%Inh,AURKA,53%
same,%Inh,AURKB,96.7%
same,%Inh,AURKC,53%
same,%Inh,AXL,97.7%
same,%Inh,BIKE,10%
O=C(c1ccc(-c2cc(-c3c[nH]nc3-c3ccccn3)ccn2)cc1)N1CCOCC1 [GW812171],%Inh,ACVR2A,0%
same,%Inh,ACVR2B,0%
same,%Inh,ACVRL1,0%
same,%Inh,ADCK3,0%
same,%Inh,ADCK4,0%
same,%Inh,AKT1,5%
same,%Inh,AKT2,0%
same,%Inh,AKT3,0%
same,%Inh,ALK,5%
same,%Inh,AMPK-alpha1,19%
same,%Inh,AMPK-alpha2,22%
same,%Inh,ANKK1,14%
same,%Inh,ARK5,0%
same,%Inh,ASK1,0%
same,%Inh,ASK2,0%
same,%Inh,AURKA,13%
same,%Inh,AURKB,33%
same,%Inh,AURKC,0%
same,%Inh,AXL,0%
same,%Inh,BIKE,0%
Cc1cccc(-c2nc(Nc3ccc4ncsc4c3)c3ccccc3n2)n1 [GW867588],%Inh,ACVR2A,0%
same,%Inh,ACVR2B,2%
same,%Inh,ACVRL1,0%
same,%Inh,ADCK3,0%
same,%Inh,ADCK4,0%
same,%Inh,AKT1,12%
same,%Inh,AKT2,0%
same,%Inh,AKT3,0%
same,%Inh,ALK,0%
same,%Inh,AMPK-alpha1,19%
same,%Inh,AMPK-alpha2,0%
same,%Inh,ANKK1,0%
same,%Inh,ARK5,0%
same,%Inh,ASK1,15%
same,%Inh,ASK2,20%
same,%Inh,AURKA,22%
same,%Inh,AURKB,8%
same,%Inh,AURKC,0%
same,%Inh,AXL,0%
same,%Inh,BIKE,0%
